Compound in the experiment: CCc1cnn2c(NCc3ccc[n+]([O-])c3)cc(N3CCCC[C@H]3CCO)nc12 [dinaciclib]
Nature of the experiment: cell viability remaining relative to DMSO control; higher = less cytotoxic (more viable cells). To be noted: 100 nM; 24 h. As to the method: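 Solid tumor cell lines were treated with dinaciclib (100 nM) for 24 hr. Viability was measured by CellTiter-Glo ATP luminescence and expressed as % of DMSO-treated control wells (mean of 2-6 plates, triplicate wells per plate).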
Regarding SCC9, the cell viability remaining is 64.4%.
The same measure for OVCAR8: 104%; for COLO679: 68.6%.
The same measure for ACHN: 72.1%; for EFO27: 106%.
The value for NCI-H2110 was 56.9%; that for HS934T was 124%.
Take SNU1: the cell viability remaining is 50.8%.
The same measure for A172: 73.1%; for COLO792: 8.9%.
The value for HS940T was 78.6%; that for A204 was 40.8%.
The value for MG63 was 86.8%.
Turning to H2452, the cell viability remaining was determined as 21.1%.
The value for HLE was 37.7%; that for MFE319 was 78.3%.
The same measure for SKUT1: 74.7%.
Consider COLO829, for which the cell viability remaining turned out to be 24.8%.
The same measure for H2030: 91.9%; for EFE184: 93.1%; for CAL27: 11.2%.
The same measure for SW403: 74.9%.
The value for PC3 was 66.2%; that for H23 was 41.9%.
For HEC6, the cell viability remaining was found to be 57.7%.
The value for H460 was 52.2%; that for MDAMB453 was 65.4%; that for SW1116 was 86.8%.
SJRH30: the cell viability remaining was 12%.
The same measure for H1975: 69.4%; for HCT116: 55.4%.
The same measure for COV644: 23.3%; for CAOV3: 42.2%; for SNGM: 98.3%.
The value for SKLU1 was 82.6%; that for ES2 was 52.5%.
Turning to MCF7, the cell viability remaining was determined as 76%.
The value for BT20 was 45.2%; that for A2780 was 44.5%; that for HPAFII was 58.1%.

Source of the values: the supplement of paper PMC4188521.
